# JMJD2A Tudor inh – qHTS Assay for Inhibitors of JMJD2A-Tudor Domain; 390,000 tested, 4.4% active; Potency, µM (series often up to 114 µM), without a hit: top-dose activity change, negative = inhibition, usual class: inhibitors; AlphaScreen JMJD2A-Tudor / H3K4me3 peptide binding; note: potency is the fitted concentration of half-maximal effect; % is set by controls: 0 for no effect and ±100 for the full control effect; nearly all actives have a fitted effect of over 50% in size
# Target sequence (O75164 whole entry, looked up, the tested form may be a part): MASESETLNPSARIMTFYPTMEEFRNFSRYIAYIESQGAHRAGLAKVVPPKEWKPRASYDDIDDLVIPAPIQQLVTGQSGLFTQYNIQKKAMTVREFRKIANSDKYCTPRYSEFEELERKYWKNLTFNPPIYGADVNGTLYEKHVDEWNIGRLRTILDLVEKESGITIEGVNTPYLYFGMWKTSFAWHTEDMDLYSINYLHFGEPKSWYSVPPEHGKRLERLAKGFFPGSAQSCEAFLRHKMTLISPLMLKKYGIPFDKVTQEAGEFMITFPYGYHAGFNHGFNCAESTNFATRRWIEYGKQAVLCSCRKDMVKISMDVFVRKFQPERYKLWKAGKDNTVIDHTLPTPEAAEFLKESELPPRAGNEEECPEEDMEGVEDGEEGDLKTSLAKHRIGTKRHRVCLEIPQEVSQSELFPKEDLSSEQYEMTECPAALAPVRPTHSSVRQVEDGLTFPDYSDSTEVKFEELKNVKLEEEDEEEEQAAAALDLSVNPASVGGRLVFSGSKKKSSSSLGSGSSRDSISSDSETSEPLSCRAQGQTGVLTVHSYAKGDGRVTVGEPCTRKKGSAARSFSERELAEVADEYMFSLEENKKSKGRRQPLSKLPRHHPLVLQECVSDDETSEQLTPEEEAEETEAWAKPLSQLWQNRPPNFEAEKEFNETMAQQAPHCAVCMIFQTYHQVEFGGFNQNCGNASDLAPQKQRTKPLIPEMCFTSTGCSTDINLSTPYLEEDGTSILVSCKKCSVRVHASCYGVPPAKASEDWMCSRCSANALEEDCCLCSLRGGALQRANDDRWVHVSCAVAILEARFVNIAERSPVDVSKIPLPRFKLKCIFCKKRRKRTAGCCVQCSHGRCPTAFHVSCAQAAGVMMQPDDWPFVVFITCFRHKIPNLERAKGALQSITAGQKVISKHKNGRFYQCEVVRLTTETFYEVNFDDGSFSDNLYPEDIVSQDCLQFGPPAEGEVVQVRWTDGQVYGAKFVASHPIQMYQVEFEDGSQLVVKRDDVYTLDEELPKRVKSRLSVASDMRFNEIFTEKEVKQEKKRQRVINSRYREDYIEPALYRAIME
# Six1-Eya2 blk – qHTS Assay for Inhibitors of the Six1/Eya2 Interaction | Homeobox protein SIX1 (Homo sapiens) + Protein phosphatase EYA2 (Homo sapiens), … | 360,000 tested, 0.56% active | AlphaScreen GST-Six1/His-Eya2 binding, biochemical; stronger effect = lower value | AID 651725, 2012 | activity change, % (concentration not given with the values); in the data active = activity change below about -65%; inconclusive = mostly about -30% to -63%; note: % is set by controls: 0 for no effect and ±100 for the full control effect
#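 Homogeneous AlphaScreen proximity assay pairing GST-Six1 with His-tagged Eya2 (added as 5X mix: 250 nM and 500 nM) in 50 mM Tris pH 8.0, 300 mM NaCl, 1 mM TCEP. Glutathione donor and nickel acceptor beads; 1 h, 37 °C, dark.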
# CtBP-E1A inh – qHTS Assay for Inhibitors of the CtBP/E1A Interaction | activity change, % (concentration not given with the values) | AID 651724, 2012 | 340,000 tested, 0.49% active | CtBP / adenovirus E1A interaction (AlphaScreen) | AlphaScreen GST-E1A/His-CtBP binding, 1536-well; stronger effect = lower value; in the data active = activity change below about -65%; inconclusive = mostly about -30% to -63%; note: % is set by controls: 0 for no effect and ±100 for the full control effect
#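 Homogeneous bead-based format: GST-tagged E1A captured on glutathione donor beads, His-tagged CtBP on nickel acceptor beads; compounds precede bead addition by 2 h at 37 °C.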
# BAZ2B inh – qHTS Assay for Inhibitors of BAZ2B | Potency, µM (series often up to 114 µM), inactives show at the top dose activity change, negative = inhibition, actives largely listed as inhibitors | AID 504333, 2011 | 360,000 tested, 4.4% active | AlphaScreen BAZ2B-H3K14Ac peptide displacement | Bromodomain adjacent to zinc finger domain protein 2B (Homo sapiens), Q9UIF8; note: potency is the fitted concentration of half-maximal effect; % is set by controls: 0 for no effect and ±100 for the full control effect; nearly all actives have a fitted effect of over 60% in size
#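 BAZ2B (50 nM) with biotin-H3(5-23)K14Ac peptide (50 nM) in PBS pH 7.4, 0.01% Tween-20, preformed 30 min, then compound 30 min at room temperature; top concentration 110uM. AlphaScreen streptavidin donor/nickel chelate acceptor beads (10 ug/mL final), 20 min dark, signal read.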
# HP1b chromo inh – HTS for Inhibitors of HP1-beta Chromodomain Interactions with Methylated Histone Tails; AlphaScreen HP1-beta / biotin-H3K9me3 peptide binding; Potency, µM (top dose mostly 114 µM), without a hit: at the highest dose activity change, negative = inhibition, usual class: inhibitors; 390,000 tested, 0.56% active; AID 540317, 2011; note: potency is the fitted concentration of half-maximal effect; nearly all actives have a fitted effect of over 70% in size
#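 AlphaScreen: HP1-beta (50 nM) preformed 30 min with biotin-H3(1-18)K9me3 peptide (50 nM) in PBS pH 7.4, 0.01% Tween-20. Compound added for 30 min at RT, then streptavidin donor/nickel chelate acceptor beads (10 ug/mL) for 30 min.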
# G9a inh – qHTS Assay for Inhibitors of Histone Lysine Methyltransferase G9a; G9a H3K9 monomethylation, AlphaScreen, 2 h; Potency, µM (titrated, usually from 102 µM), for the others: at the highest dose activity, negative = inhibition, actives largely listed as inhibitors; Histone-lysine N-methyltransferase EHMT2 (Homo sapiens), Q96KQ7; AID 504332, 2011; 350,000 tested, 8.8% active; note: potency is the fitted concentration of half-maximal effect; % is set by controls: 0 for no effect and ±100 for the full control effect; nearly all actives have a fitted effect of over 75% in size
#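 Using a bead-based AlphaScreen, monomethylated H3K9 product from 2 h room-temperature reactions (G9a 20 nM, peptide 500 nM, SAM 20 uM) was detected with 0.5 ug/mL rabbit anti-H3K9me1 antibody.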
# The depositor's hits bear a star; u = inconclusive; x = no result shown; [ ] = dose if it differs, or a comment. Sampled rows, rich in hits. Any-hit rate of the full collection: about 10%. Unless noted, calls come from the whole dose curve; as a rule, active = well fitted inhibition curve with a large enough effect; inconclusive = small, poorly fitted or top-dose-only effect; inactive = no such curve, though single readings can be large or run the other way.
SMILES,JMJD2A Tudor inh,Six1-Eya2 blk,CtBP-E1A inh,BAZ2B inh,HP1b chromo inh,G9a inh
COc1ccc(-n2c(Cc3cccn3C)nnc2SCC(=O)Nc2ccc(Cl)cc2)cc1,u,-23.3,-20.3,u,-24.5%,u
CN1CCO[C@H](c2ccccc2)c2ccccc2C1,x,x,x,x,x,26.1%[21.5 µM]
CCCNC(=O)C(=O)NCC(c1ccc2c(c1)OCO2)N1CCN(c2ccc(F)cc2)CC1 (stereo not given),-35.9%,-7.5,x,-23.8%,-7.6%[57 µM],-47.6%
CCN(CC)c1ccc2nc3ccc(N)cc3[n+](-c3ccccc3)c2c1,44.7µM*,-77.7*,-84.3*,12.6µM*,-88.7%,-32.6%[0.501 µM]
O=C(/C=C/c1ccc(S(=O)(=O)N2CCOCC2)cc1)NC(CO)C(O)c1ccc([N+](=O)[O-])cc1 (stereo not given),-24.0%,-6.1,-5.0,x,28.1%,x
COc1ccc(/C(C)=N/Nc2nc(C)cc(-c3ccccc3)n2)cc1,-16.9%,1.3,-2.6,x,18.6%,x
COc1cccc(-c2cc3nc(C)c(C)c(N4CCN(C(=O)c5ccoc5)CC4)n3n2)c1,x,-3.5,4.7,x,x,x
CC(=O)n1cc(CO)c2ccccc21,-10.2%,6.3,11.5,2.7%,37.6%,7.3%[12.7 µM]
CN(C)S(=O)(=O)c1ccc(N2CCCC2)c(C(=O)Nc2ccccc2Br)c1,-17.4%,3.3,1.0,6.4%,27.7%,44.7µM*
Cc1ccc(OCc2ccc(-c3nc(C#N)c(NCc4cccnc4)o3)o2)cc1,20µM*,x,x,17.8µM*,u,11.2µM*
N#C/C(=N\Nc1cccc(C(F)(F)F)c1)C(=O)c1csc(-c2cccnc2)n1,u,-20.2,-6.8,28.2µM*,2.6%,u
CC1CCN(C(=S)Nc2ccc(F)cc2)CC1,-6.4%,-15.0,-12.5,1.9%,19.2%,20.7%[59 µM]
COC1=C(c2ccccc2)C(=O)c2ccccc2C1=O,u,u,u,44.7µM*,u,20µM*
COc1ccc(-n2nc3c(c2NC(=O)c2ccc4c(c2)OCO4)CS(=O)(=O)C3)cc1,-20.0%,-0.5,-6.3,u,14.9%,-45.6%[59 µM]
Cc1nc(CC(=O)Nc2ccc(C)c(C)c2)cs1,-21.4%,x,x,-7.5%,11.5%,3.4%[59 µM]
COc1ccc(OCC(=O)NC(=S)N2CCCc3ccccc32)cc1,56.2µM*,-22.3,-6.9,50.1µM*,-26.3%,u
CCOc1ccc(NC(=O)Cn2cc(C(=O)c3ccc(C)c(C)c3)c(=O)c3cc4c(cc32)OCCO4)cc1,-13.6%,x,x,-4.0%,16.9%,-40.3%[59 µM]
O=S(=O)(Nc1ccc(N2CCCCC2)cc1)c1ccc(F)c(F)c1,u,-26.4,-24.3,31.6µM*,-37.1%,12.6µM*
COc1cc(C(=O)NS(=O)(=O)c2ccccc2C)ccc1Cc1cn(C)c2ccc(NC(=O)OC3CCCC3)cc12,x,x,x,50.1µM*,x,u
CCOC(=O)C1CCN(Cc2ccccc2C)CC1,-5.0%,-1.4,9.0,56.2µM*,16.6%,u
CCOC(=O)c1sc2nc(SCC(=O)NCc3ccco3)n(Cc3ccccc3)c(=O)c2c1C,-30.4%,-3.4,3.9,13.1%,21.2%,-1.0%[59 µM]
CC(=O)C(Sc1nn(C)c(=S)s1)C(=O)Nc1ccccc1 (stereo not given),50.1µM*,3.9,1.9,u,u,3.55µM*
Cn1c(Cc2ccc3c(c2)OCO3)nnc1SCC(=O)N1CCc2ccccc2C1,-22.4%,-4.2,-4.3,9.9%,5.6%,44.7µM*
CC1CCCN(CC(=O)Nc2ccc(S(=O)(=O)N3CCCCC3)cc2)C1 (stereo not given),-13.1%,-2.4,17.4,5.9%,26.4%,-6.6%[59 µM]
COc1ccc(N2CCN(c3nc4c(c(=O)[nH]c(=O)n4C)n3Cc3cccc(C)c3)CC2)cc1,u,-4.6,5.1,-34.4%,u,10µM*
SMILES,JMJD2A Tudor inh,Six1-Eya2 blk,CtBP-E1A inh,BAZ2B inh,HP1b chromo inh,G9a inh
O=c1[nH]c(CSc2nc3ccccc3s2)nc2cc(Cl)ccc12,x,x,x,-15.7%,x,28.2µM*
O=C(CSc1ccc(C(F)(F)F)cc1[N+](=O)[O-])Nc1ccccc1,-18.5%,-0.7,14.2,-25.7%,8.7%,6.7%
CCOc1cc(C(=O)OCc2cc(=O)n3c(C)csc3n2)cc(OCC)c1OCC,-2.0%,x,x,-4.1%,26.1%,2.9%[59 µM]
Cc1ccc(-c2nnn(CC(=O)N3CCC(C)CC3)n2)o1,-6.4%,5.5,4.1,-6.6%,43.2%,35.5µM*
CCCCNc1c(-c2ccc(OC)c(Sc3ccc(OC)cc3)c2)nc2ccccn12,44.7µM*,-20.1,-18.4,39.8µM*,-16.4%,-3.3%[12.7 µM]
COc1ccc(-c2ccc(OC)cc2)cc1,6.2%,2.8,10.2,44.3%,29.9%,0.5%[59 µM]
O=C(c1ccc2c(c1)N(Cc1ccc(Cl)cc1)C(=O)c1ccccc1S2=O)N1CCC(Cc2ccccc2)CC1 (stereo not given),-23.2%,x,x,u,7.6%,-10.7%[59 µM]
O=C(NC(=S)Nn1cnnc1)c1cccc(Br)c1,-15.9%,-9.0,6.4,-25.4%,-23.9%,11.2µM*
O=C(Nc1nc2ccccc2n1CCN1CCCC1)C1CCCCC1,-25.7%,0.0,0.0,50.1µM*,14.8%,8.8%[12.7 µM]
CCc1cccc(C)c1NC(=O)c1cc(C)nc2c1c(C)nn2-c1cccc(Cl)c1C,2.6%,x,x,7.5%[57.1 µM],27.3%,-3.5%[59 µM]
CCN(CC)CCn1c(NCc2cccc(OC)c2)nc2ccccc21,-23.7%,0.9,-1.6,-21.6%,16.3%,50.1µM*
Cc1nc(C)c(-c2ccc(SCC(=O)Nc3cccc(F)c3)nn2)s1,u,-1.6,-2.3,-16.0%,38.1%,22.4µM*

# High-throughput results as filed in PubChem BioAssay.
